Only some compounds are listed: those with a hit (about 6.6% of all), similar ones and a draw of the others.
HT1080 IDH1KD tx: HT-1080 IDH1 knockdown cell toxicity (counter line) | HT-1080 IDH1 knockdown viability, ATP luminescence, 48 h | Potency, µM (titrated, usually from 46.1 µM), without a hit: at the highest dose activity, negative = toxicity, most hits filed as cytotoxic | actives 2% (n = 360,000) | AID 686971;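 further: 0% = DMSO wells and -100% = cell-free medium wells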
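% activity derives from luminescence (CellTiter-Glo), normalised to DMSO and no-cell wells. HT-1080-IDH1KD cells, 750/well, had 48 h compound exposure at 37 °C.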
TGFb inhibitor: TGF-b pathway inhibition; Potency, µM (top dose mostly 46.1 µM), without a hit: at the highest dose activity, negative = inhibition, usual class: inhibitors; actives 1.2% (n = 410,000); AID 588855; HepG2 CAGA-GFP TGF-b/SMAD3 reporter, GFP fluorescence, 18 h; TGF-beta stimulated, 500 pg/mL final; further: on the % scale 0 is the no-effect control and ±100 the full control effect; nearly all actives have a fitted effect of over 65% in size
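Inhibition was scored as loss of TGF-beta-induced (500 pg/mL final, 18 hours, 37 degrees C) GFP in HEPG2 cells carrying a CAGA-GFP reporter, in DMEM with 1% FBS. Well GFP was summed per cell; Activity was normalised to unstimulated and stimulated DMSO wells, then concentration-response fitting.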
HepG2 viability: HepG2 cytotoxicity, counter-screen for TGF-b inhibitors; AID 588856; HepG2 CAGA-GFP viability, ATP luminescence, 18 h; Potency, µM (top dose mostly 46.1 µM), without a hit: top-dose activity change, negative = cytotoxicity, hits mostly cytotoxic; actives 0.76% (n = 410,000)
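CellTiter-Glo luminescence gave cytotoxicity after 18 hours at 37 degrees C. The cells were HepG2 CAGA-GFP in 1% FBS DMEM, stimulated with 500 pg/mL TGF-beta after compound addition. %Activity was normalised to no-cell wells (complete cell-killing) and DMSO (no toxicity), and curves were fitted and classified.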
HT1080-NT tox: kills 2HG-producing HT-1080-NT fibrosarcoma cells. HT-1080-NT fibrosarcoma viability, CellTiter-Glo ATP luminescence, 48 h. Potency, µM (doses to about 46.1 µM), without a hit: at the highest dose activity, negative = less viability, actives largely listed as cytotoxic. actives 1.6% (n = 360,000);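 further: NT is the 2HG producing partner of a matched IDH1 knockdown line; 0% = DMSO-treated cells and -100% = media-only wells without cells; nearly all actives have a fitted effect of over 55% in size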
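Viability by CellTiter-Glo luminescence after 48 h compound exposure at 37C of HT-1080-NT cells (750/well, RPMI, 5% FBS). % activity scaled between DMSO wells and medium-only wells, then curve-fitted and categorized by curve class.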
KB-V1 cytotox: kills drug-selected multidrug resistant KB-V1 cells; KB-V1 MDR cells viability, CellTiter-Glo, 72 h; Potency, µM (top dose mostly 46.1 µM), actives largely listed as cytotoxic; actives 3.4% (n = 400,000); AID 1347076; further: on the % scale 0 is the no-effect control and ±100 the full control effect; nearly all actives have a fitted effect of over 60% in size
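KB-V1, DMEM (no phenol red) + 10% FBS; cpd pin-transferred, titration series; 72 h, 37 degrees C; CellTiter-Glo, luminescence. Data normalized, curve-fit.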
KB-3-1 tox: kills parental KB-3-1 adenocarcinoma cells | KB-3-1 viability, CellTiter-Glo ATP luminescence, 72 h | actives 1.4% (n = 400,000) | Potency, µM (top dose mostly 46.1 µM), actives largely listed as cytotoxic; further: on the % scale 0 is the no-effect control and ±100 the full control effect; nearly all actives have a fitted effect of over 60% in size
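72 h, 37 °C compound treatment of KB-3-1 parental cells; CellTiter-Glo added, 10 min, luminescence read. Data corrected against DMSO-only plates and normalized before curve fitting.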
* = called active by the depositor; i = inactive; ? = inconclusive; · = no result given; ! = not confirmed by another sample. The call rests on the fitted dose curve; in most records, active means well fitted curve in the direction sought with a large enough effect; inconclusive means small, poorly fitted or top-dose-only effect, or another doubt; inactive means no such curve, though single readings can be large; an effect the other way counts as inactive or inconclusive. Potency means the concentration at half of the fitted maximal effect.

SMILES	HT1080 IDH1KD tx	TGFb inhibitor	HepG2 viability	HT1080-NT tox	KB-V1 cytotox	KB-3-1 tox
CCC1CN(C(=O)N2CCC(C(=O)NCCN(C)C)CC2)c2ccccc2O1 (stereo not drawn)	·	-11%	-1%	·	·	·
Cc1nc(-c2ccncc2)sc1C(=O)Nc1ccc(Cl)cc1	1%	1%	29%	1%	i	i
Nc1c(C(=O)Nc2nc3ccccc3s2)sc2nc(-c3cccs3)ccc12	18µM*	208%	6.3µM*	?	i	8.2µM*
NS(=O)(=O)c1ccc(N=Nc2c(-c3ccccc3)[nH]n(-c3nc(-c4ccccc4)cs3)c2=O)cc1	-7%	-21%	-7%	-2%	21µM*	?
COc1ccc(CCNC(=O)C(=O)NCc2ccc(C)cc2)cc1OC	-3%	1%	-8%	14%	21µM*	i
CCO[C@@H]1OC(C(=O)N2CCN(Cc3ccc4c(c3)OCO4)CC2)=C[C@H](c2ccc(C(F)(F)F)cc2)[C@H]1CCCO	?	?	-6%	?	26µM*	?
CCCNC(=O)CSc1nc2ccccc2nc1Cc1ccc(Cl)cc1	·	1%	3%	·	i	i
CCOC(=O)C1=C(NC(=S)NC(=O)c2ccccc2)c2ccccc2CC1C(C)C (stereo not drawn)	?	-3%	-19%	?	?	?
CCOC(=O)c1c(CN2CCOCC2)oc2ccc(OC)cc12	0%	3%	1%	-3%	16µM*	i
COc1ccc(NC2=NCC(Cc3ccc(Br)cc3)S2)cc1 (stereo not drawn)	21µM*	?	-40%	?	i	23µM*
Cc1ccc2oc(C(=O)N(Cc3ccccc3F)C3CCS(=O)(=O)C3)c(C)c2c1 (stereo not drawn)	·	-27%	-16%	·	i	i
COc1ccc(NC(=O)N(Cc2ccco2)C2CCN(C(C)=O)CC2)c(OC)c1	·	-17%	-22%	·	i	i
Cc1ccc(CN2C(=O)c3ccccc3S(=O)(=O)c3ccc(C(=O)OCC4CCCO4)cc32)cc1 (stereo not drawn)	·	7%	0%	·	i	i
C(=C/c1nccc2c1[nH]c1ccccc12)/c1ccc2c(c1)OCO2	16µM*	?	-49%	?	i	i
CS(=O)(=O)N(CC(=O)NCCSC1CCCCC1)c1ccc2c(c1)OCO2	1%	40%	-1%	-2%	18µM*	i
Cc1ccc2c(c1)N(C(=O)N1CCC(C(=O)NCc3cccc(Br)c3)CC1)CCO2	·	?	-30%	·	i	?
CCC1CCc2sc(C(=O)NCC(c3ccc(OC)cc3)N3CCCC3)cc2C1 (stereo not drawn)	?	?	-33%	?	9.2µM*	?
COc1cc(SC)ccc1C(=O)Nc1ccc(C)cc1C	-19%	-2%	22%	?	9.2µM*	i
CCn1cc(C(=O)NCc2ccc(C)cc2)c(=O)c2cc(S(=O)(=O)N3CCCCCC3)ccc21	·	-4%	-43%	·	i	i
CCCN(CCC)S(=O)(=O)c1ccc(C(=O)N2CCn3c4c(c5cc(C)ccc53)CCCC42)cc1 (stereo not drawn)	·	0%	-6%	·	i	i
COc1cccc(S(=O)(=O)NCc2ccc(C(=O)Nc3ccc(Cl)c(Cl)c3)cc2)c1	-20%	?	-36%	-12%	i	?
COc1ccc(CCNc2nc3c(c(=O)n(C)c(=O)n3C)n2Cc2ccc(F)cc2)cc1OC	·	-10%	-6%	·	2.1µM*	18µM*
Oc1cccc2c(CC(O)c3c[nH]c4ccccc34)ccnc12 (stereo not drawn)	·	?	-3%	·	?	0.73µM*
CCOC(=O)c1cc(S(=O)(=O)Nc2ccccc2OCC)[nH]n1	·	-17%	-24%	·	i	i
COC(=O)CN1C(=O)C(C)(C)c2cc(S(=O)(=O)Nc3ccc(Br)cc3F)ccc21	·	-5%	-21%	·	·	·

High-throughput results (PubChem)
